Data on 40 compounds can be found in PubChem BioAssay (NCI).

“And” between values parts separate entries of the source, which are not always exact repeats. Identical values can stand only once. This is part of a sample that, as a whole, favours compounds with a hit. Of some 83,000 tested, about 20% had one in any assay.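 Values shown are percent growth following 48 h exposure of cells in 96-well plates to a single concentration of compound; below 10 was considered active.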 The source made the active and inactive calls.

This assay deals with MDA-MB-468 breast. Put plainly: NCI-60 one-dose screen, 48 h (100 = growth as untreated, 0 = no growth, -100 = all killed). Conditions: 10 µM unless noted.
As for `COC(=O)C12C3C4C1C1C2C3C41NC(=O)c1csc([C@@H](C[C@H](C(C)C)N(C)C(=O)[C@@H](NC(=O)[C@H]2CCCCN2C)C2CC2)OC(C)=O)n1` (stereo not given in full), the growth is 29.6% (inactive).

On to `CCOc1ccccc1C(=O)OCC(Cl)(Cl)Cl`, for which the growth is 110% (inactive).

Consider `COC[C@@H]1C[C@@]2(C)[C@@H](CC[C@@H]3[C@@H]2CC[C@@]2(C)[C@H]3CC[C@]2(C)O)CC1=O`, for which the growth was 99% (inactive).

As for `N/C(=N\N=C\c1ccc(-c2ccccc2)cc1)N[N+](=O)[O-]`, the growth is 20% (inactive).

`C#C[C@]1(OC(=O)CCCCCC)CC[C@H]2[C@@H]3CCC4=CC(=O)CC[C@@H]4[C@H]3CC[C@@]21C`: the growth was 39.6% (inactive).

As for `CC[C@@H](C)/C=C(C)/C=C/C(=O)c1c(O)c(-c2ccc(O)cc2)cn(O)c1=O`, the growth was -25% (active).

On to `C[C@]12CCc3nc(-c4ccc(O)c(O)c4)sc3C1=CC[C@@H]1[C@@H]2CC[C@]2(C)C(=O)CC[C@@H]12`, for which the growth is 80.1% (inactive).

Consider `C/C1=C/C(=O)O[C@@H]2C[C@@H](CC[C@H](C)/C=C\C=C\CC1)O[C@@](O)([C@@H]1CSC(=O)N1CO)C2`, for which the growth is 10.3% (inactive).

In the case of `CC(=O)O[C@H]1CC[C@H]2[C@@H]3CC[C@H]4CC=C(C)C[C@]4(C)[C@H]3CC[C@]12C`, the growth was 105% (inactive).

As to `O=C1C2C(C(=O)[N]1[Hg][c]1ccccc1)C1(Cl)C(Cl)=C(Cl)C2(Cl)C1(Cl)Cl` (stereo not given), the growth was -72.7% (active).

Turning to `[Cl][Hg][c]1cc(Br)cc(Br)c1`, the growth was 7.71% (active).

As to `COc1cccc2c1cc([N+](=O)[O-])c1c(C(=O)O)cc3c(c12)OCO3`, the growth is -46.6% (active) and 100% (inactive).

Take `Cc1cccc(N(C)c2cccc3c2C(=O)[Se]C3)c1C`: the growth is 16.9% (inactive).

Turning to `CC1=C(O)[C@@](C)(CCCCC[C@H](C)CCCCc2ccc(O)cc2)OOC1=O`, the growth was 113% (inactive).

Turning to `COc1cc(C=Nc2cccc(Br)c2)ccc1N(CCCl)CCCl`, the growth is -18.8% (active).

Take `O=CN1N=C(c2ccc3c(c2)OCO3)CC1c1sc(N(CCCl)CCCl)nc1Cl` (stereo not given): the growth was 90.9% (inactive).

With `C[C@]12CC[C@H]3[C@@H](CC=C4c5nc(N)sc5CC[C@@]43C)[C@@H]1CC[C@@H]2O`, the growth was 91.2% (inactive).

Regarding `CN1CCC(c2c[nH]c3ccccc23)C1` (stereo not given), the growth is 116% (inactive).

For the compound `COC(=O)CC12CC(NC(=O)c3csc([C@@H](C[C@H](C(C)C)N(C)C(=O)[C@@H](NC(=O)[C@H]4CCCCN4C)C(C)C)OC(C)=O)n3)(C1)C2`, the growth was 38.6% (inactive).

In the case of `CC[CH2][Sn]([Cl])([Cl])[CH2]CC`, the growth is 22.4% (inactive).

Regarding `O=C(O)C1(Br)CC12c1ccccc1-c1ccccc12` (stereo not given), the growth is 98.7% (inactive).

For the compound `CC(C)=CC1C(C(=O)OCc2cccc(Oc3ccccc3)c2)C1(C)C` (stereo not given), the growth was 100% (inactive).

As to `CCC(/C=C(C)/C=C/C(=O)c1c(O)c(-c2ccc(O)cc2)c[nH]c1=O)CO` (stereo not given), the growth was 98.5% (inactive).

Regarding `COc1cc(/C=C\c2cc(OC)c(OC)c(OC)c2)cc(N/C=C\C(=O)c2cc(OC)c(OC)c(OC)c2)c1OC`, the growth was -10.6% (active).

Regarding `O=C1C=Cc2ccccc2C1=O`, the growth is 104% (inactive).

Consider `Clc1ccc(CO/N=C(\Cn2ccnc2)c2ccc(Cl)cc2Cl)c(Cl)c1`, for which the growth was -24.5% (active).

As to `CC(C)COC(C[N+](=O)[O-])C(Cl)(Cl)Cl` (stereo not given), the growth was 112% (inactive).

`CC1=C(CCCNS(C)(=O)=O)C2=C(C)C3(CC3)[C@@](C)(O)C(=O)C2=C1`: the growth was -80.9% (active).

For the compound `Oc1cc[c]([Hg][Cl])cc1`, the growth is 93.6% (inactive).

In the case of `NC(=O)C(Br)c1ccccc1` (stereo not given), the growth is 57.5% (inactive).

Take `CC[S][Hg][Cl]`: the growth was 116% (inactive).

Turning to `CCC(C)/C=C(C)/C=C/C(=O)c1c(O)c(-c2ccc(O)cc2)c[nH]c1=O` (stereo not given), the growth was 30.3% (inactive).

Take `S=P(Nc1ccccc1)(Nc1ccccc1)c1ccccc1`: the growth is 127% (inactive).

`Oc1c(I)cc(I)cc1I`: the growth is 102% (inactive).

As to `CCCC(C)SP(=S)(SC(C)CCC)SC(C)CCC` (stereo not given), the growth was -25.4% (active).

In the case of `O=C1C2C(C(=O)[N]1[Hg][c]1cccs1)C1(Cl)C(Cl)=C(Cl)C2(Cl)C1(Cl)Cl` (stereo not given), the growth was -83.7% (active).

As to `CC(C)[C@]12O[C@H]1[C@@H]1O[C@]13[C@]1(O[C@H]1C[C@H]1C4=C(CC[C@@]13C)C(=O)OC4)[C@@H]2OC(=O)OC(C)(C)C`, the growth was -48.4% (active).

For the compound `CCOC(=O)c1c(C)n(Cc2ccccc2)c2cc(CN(C)C)c(O)cc12`, the growth was 73.9% (inactive).

In the case of `C/C(=N/OC(=O)N(C)C)c1cc(Cl)ccc1Cl`, the growth is 102% (inactive).

As for `CC1(C)N=C(N)N=C(N)N1c1ccc(CCCCc2ccc(Cl)c(S(=O)(=O)F)c2)c(Cl)c1`, the growth was 6.7% (active).
